Here are results for eight compounds from PubChem BioAssay (NCI).

Test systems include NCI-H23 lung; NCI-H226 lung; NCI-H322M lung; HOP-62 NSCLC; NCI-H460 lung; HOP-92 NSCLC; NCI-H522 lung; A549/ATCC NSCLC; 786-0 renal; COLO 205 colon; DU-145 prostate; MALME-3M melanoma; MDA-MB-231 breast; RXF 393 renal; SF-268 CNS; SF-295 CNS; SF-539 CNS; UACC-257 melanoma; M14 melanoma.
Assay in all cases: NCI-60 one-dose screen, 48 h (100 = growth as untreated, 0 = no growth, -100 = all killed)
Holding throughout (settings): 10 µM unless noted

About 83,000 compounds went through this panel and 20% of them were active in at least one assay; those are over-represented in the sample as a whole.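 Step 1: grow cells in 96-well plates. Step 2: add test compound at a single concentration. Step 3: incubate 48 h. Step 4: record percent growth.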 Unmarked numbers belong to inactive results. Activity calls are given as the source filed them. How the source made its calls: active means growth percent below 10; inactive means the rest.

`C=C1C(=O)O[C@H]2[C@H]1CC/C(COC(=O)c1ccccc1)=C\CC[C@@]1(C)O[C@@H]21`: the growth was 45% in the test with NCI-H23 lung; -37.2% (active) in the test on NCI-H226 lung; 59.3% in the test with NCI-H322M lung; 36.6% in the test with HOP-62 NSCLC; 38% in the test on NCI-H460 lung; -41.9% (active) with HOP-92 NSCLC. In addition, the growth is -77.7% (active) in the test on NCI-H522 lung; 23.3% in the test on A549/ATCC NSCLC; -59.2% (active) in the test on 786-0 renal; -64.7% (active) in the test with COLO 205 colon; 6.11% (active) with DU-145 prostate; -65% (active) in the test with MALME-3M melanoma. The growth in the test with MDA-MB-231 breast was -37.1% (active); in the test on RXF 393 renal, -84% (active); with SF-268 CNS, 41%; in the test with SF-295 CNS it was 60.8%; in the test on SF-539 CNS, -65.5% (active); in the test on UACC-257 melanoma, 30%. Further, the growth in the test on M14 melanoma is -31.9% (active).

For `CCNC(=O)Oc1ccc(/C(=C(/CC)Cc2ccccc2)c2ccc(OCCN3CCOCC3)cc2)cc1`, the growth with NCI-H23 lung is 66.8%; in the test with NCI-H226 lung, 59.4%; with NCI-H322M lung, 72.8%; in the test on HOP-62 NSCLC it was 84%; in the test on NCI-H460 lung, 44.7%; in the test on HOP-92 NSCLC it was 38.6%. Further, the growth was 56.4% in the test on NCI-H522 lung; 36.7% in the test with A549/ATCC NSCLC; 55.7% with 786-0 renal; 50.9% with COLO 205 colon; 73.9% with DU-145 prostate; 81.1% in the test with MALME-3M melanoma. Further, the growth in the test on MDA-MB-231 breast is 71.4%; with RXF 393 renal, 42.7%; in the test with SF-268 CNS it was 43.7%; in the test with SF-295 CNS, 68.7%; in the test with SF-539 CNS, 77.2%; with UACC-257 melanoma, 79.4%. The growth with M14 melanoma is 41.6%.

Consider `COc1cc2nc(C(=O)N3CCCCC3)cc(Nc3ccccc3)c2cc1OC`, for which the growth in the test on NCI-H23 lung was 96.7%; in the test with NCI-H226 lung, 107%; in the test on NCI-H322M lung, 96.1%; in the test with HOP-62 NSCLC, 96%; in the test on NCI-H460 lung it was 102%; in the test on HOP-92 NSCLC it was 73.3%. Further, the growth is 65.7% with NCI-H522 lung; 98.1% in the test with A549/ATCC NSCLC; 95.3% in the test on 786-0 renal; 116% in the test with COLO 205 colon; 92.8% with DU-145 prostate; 116% in the test on MALME-3M melanoma. Further, the growth is 88.6% with MDA-MB-231 breast; 101% with RXF 393 renal; 84.2% in the test on SF-268 CNS; 96.3% in the test on SF-295 CNS; 95.5% with SF-539 CNS; 108% in the test with UACC-257 melanoma. Besides, the growth in the test with M14 melanoma is 116%.

`COc1ccc(C(=O)Cn2cnc3c(Nc4cc(C(=O)Nc5ccc(N6CCN(CCO)CC6)cc5)ccc4C)ncnc32)cc1`: the growth with NCI-H23 lung was 98.2%; in the test on NCI-H226 lung it was 96.9%; in the test on NCI-H322M lung, 101%; in the test with HOP-62 NSCLC, 97.3%; with NCI-H460 lung, 108%; in the test on HOP-92 NSCLC, 121%. Also, the growth with NCI-H522 lung is 87.8%; in the test on A549/ATCC NSCLC, 108%; with 786-0 renal, 98.5%; in the test on COLO 205 colon, 104%; with DU-145 prostate it was 105%; with MALME-3M melanoma it was 116%. Besides, the growth in the test on MDA-MB-231 breast was 110%; in the test with RXF 393 renal it was 113%; in the test on SF-268 CNS, 98.6%; in the test on SF-295 CNS, 93.2%; with SF-539 CNS, 98.2%; in the test on UACC-257 melanoma, 104%. The growth with M14 melanoma was 95.3%.

On to `CC(C(=O)O)N1C(N)=NNC1c1ccccc1O` (configuration not stated), for which the growth in the test with NCI-H23 lung is 86.3%; with NCI-H226 lung, 84.6%; with NCI-H322M lung, 82.3%; with HOP-62 NSCLC, 81.5%; in the test on NCI-H460 lung, 84.7%; in the test on HOP-92 NSCLC, 77.7%. Besides, the growth in the test with NCI-H522 lung is 74.8%; in the test on A549/ATCC NSCLC it was 83.3%; with 786-0 renal, 104%; with COLO 205 colon it was 103%; in the test with DU-145 prostate, 102%; with MALME-3M melanoma, 85.6%. The growth in the test with MDA-MB-231 breast was 76.6%; in the test on RXF 393 renal, 96.4%; in the test with SF-268 CNS it was 84%; in the test on SF-295 CNS, 99.3%; in the test on SF-539 CNS, 103%; in the test on UACC-257 melanoma, 87.1%. Further, the growth in the test on M14 melanoma was 96.9%.

`Nc1nc(Nc2ccc(OCc3cccc(F)c3)cc2)c2c(n1)[nH]c1ccc(O)cc12`: the growth is 6.71% (active) in the test with NCI-H23 lung; -56.2% (active) with NCI-H226 lung; 3.43% (active) in the test on NCI-H322M lung; -17% (active) in the test with HOP-62 NSCLC; -49.2% (active) in the test on NCI-H460 lung; -31.3% (active) with HOP-92 NSCLC. In addition, the growth is -76.2% (active) in the test with NCI-H522 lung; -27.1% (active) in the test with A549/ATCC NSCLC; -96.6% (active) with 786-0 renal; -77.5% (active) in the test with COLO 205 colon; 10.4% with DU-145 prostate; -69.5% (active) in the test with MALME-3M melanoma. Further, the growth in the test with MDA-MB-231 breast was -67.9% (active); with RXF 393 renal it was -76% (active); in the test with SF-268 CNS it was -14.7% (active); with SF-295 CNS, -69.2% (active); in the test with SF-539 CNS, -84% (active); with UACC-257 melanoma, -31.2% (active). For the same compound, the growth in the test with M14 melanoma is -83% (active).

As for `Nc1n[nH]c2cccc(C#Cc3cccc(NC(=O)c4cccc(C(F)(F)F)c4)c3)c12`, the growth in the test on NCI-H23 lung was 39.5%; in the test on NCI-H226 lung it was 44%; with NCI-H322M lung, 46.5%; with HOP-62 NSCLC it was 28.3%; in the test with NCI-H460 lung, 40.3%; in the test on HOP-92 NSCLC, -4.2% (active). Further, the growth with NCI-H522 lung was 41.2%; in the test with A549/ATCC NSCLC, 43.4%; in the test on 786-0 renal it was 23.1%; in the test with COLO 205 colon, 16.5%; with DU-145 prostate it was 48.5%; with MALME-3M melanoma, -0.658% (active). Moreover, the growth in the test with MDA-MB-231 breast is 9.5% (active); in the test on RXF 393 renal, -13.7% (active); in the test on SF-268 CNS, 32.7%; with SF-295 CNS it was 50.3%; with SF-539 CNS, -19.9% (active); in the test with UACC-257 melanoma, 50.3%. In the test with M14 melanoma, the growth is 10.4%.

Turning to `O=C(Cn1c2ccccc2c2ccncc21)N/N=C/c1cc(O)c(O)c(O)c1`, the growth in the test on NCI-H23 lung is 103%; in the test on NCI-H226 lung it was 105%; in the test with NCI-H322M lung it was 108%; in the test with HOP-62 NSCLC, 104%; in the test on NCI-H460 lung, 101%; in the test with HOP-92 NSCLC, 111%. Besides, the growth is 84.5% with NCI-H522 lung; 101% in the test on A549/ATCC NSCLC; 105% in the test with 786-0 renal; 110% with COLO 205 colon; 104% with DU-145 prostate; 112% with MALME-3M melanoma. In addition, the growth is 101% in the test with MDA-MB-231 breast; 97.7% in the test with RXF 393 renal; 98.1% with SF-268 CNS; 110% in the test with SF-295 CNS; 93.1% in the test with SF-539 CNS; 98.8% with UACC-257 melanoma. Also, the growth with M14 melanoma was 110%.
